Source: PubChem
Only some compounds are listed: those with a hit (about 1.4% of all), similar ones and a draw of the others.
AmpC no deterg – qHTS Inhibitors of AmpC Beta-Lactamase (assay without detergent); AmpC nitrocefin hydrolysis, absorbance 480 nm, 0.0001% Triton; Potency, µM (series often up to 57.1 µM), hits mostly inhibitors; 330,000 compounds, 0.52% hits; AID 485341, 2010; further: nearly all actives have a fitted effect of over 20% in size
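20 mM phosphate pH 7.0 + 0.01% (detergent screen) or 0.0001% Triton X-100; 5.3 nM AmpC reagent; cpd preinc 15 min RT; nitrocefin (800 uM stock) to start; A480 q20 s × 4 min; Activity was normalised to no-enzyme and no-compound control wells.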
Giardia FBPA inh – qHTS Assay for Inhibitors of Fructose-1,6-bisphosphate Aldolase from Giardia Lamblia; purified Giardia FBPA; Potency, µM (highest dose often 59.6 µM), hits mostly inhibitors; 290,000 compounds, 0.71% hits; further: nearly all actives have a fitted effect of over 55% in size
Target sequence (A8B2U2 whole entry, looked up): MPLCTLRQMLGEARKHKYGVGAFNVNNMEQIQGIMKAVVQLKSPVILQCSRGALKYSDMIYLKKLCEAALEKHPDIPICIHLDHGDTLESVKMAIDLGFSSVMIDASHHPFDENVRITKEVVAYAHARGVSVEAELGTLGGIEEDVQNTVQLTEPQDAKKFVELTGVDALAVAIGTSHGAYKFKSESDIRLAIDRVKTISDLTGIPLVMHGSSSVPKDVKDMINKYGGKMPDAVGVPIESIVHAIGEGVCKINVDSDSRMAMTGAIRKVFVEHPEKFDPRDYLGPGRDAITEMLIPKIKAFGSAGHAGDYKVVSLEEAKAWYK
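40 nM FBPA preincubated 10 min at RT with compound (up to 57.5 uM final), then substrate plus GAPDH/TPI/NAD/arsenate coupling and diaphorase/resazurin added. Fluorescence read after 20 min at RT, 525/598 nm.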
AmpC detergent – qHTS Inhibitors of AmpC Beta-Lactamase (assay with detergent) | Potency, µM (series often up to 114 µM), usual class: inhibitors | P00811 | AmpC hydrolysis of nitrocefin, absorbance 480 nm, 0.01% Triton | AID 485294, 2010 | 370,000 compounds, 0.041% hits; further: nearly all actives have a fitted effect of over 25% in size
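20 mM phosphate pH 7.0 + 0.01% (detergent screen) or 0.0001% Triton X-100; 5.3 nM AmpC reagent; cpd preinc 15 min RT; nitrocefin (800 uM stock) to start; A480 q20 s × 4 min; Activity was normalised to no-enzyme and no-compound control wells.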
SARS PLpro yeast-1 – qHTS of Yeast-based Assay for SARS-CoV PLP | 330,000 compounds, 0.19% hits | S. cerevisiae expressing SARS-CoV PLpro, growth rescue | AID 485353, 2010 | Potency, µM (doses to about 32.9 µM), most hits filed as activators; calls by dose curve; further: nearly all actives have a fitted effect of over 55% in size
NS1 inh – qHTS Assay for Inhibitors of Influenza NS1 Protein Function. Potency, µM (series often up to 46.1 µM). 270,000 compounds, 0.4% hits; calls by dose curve; further: actives are rising curves; nearly all actives have a fitted effect of over 50% in size
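Compounds were scored for reversing the slow growth caused by influenza A NS1 in S. cerevisiae, measured by optical density at 600 nm. Assay medium contained 2% galactose at pH 6.0; NS1-free yeast of the same strain were the positive control.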
SARS PLpro yeast-2 – qHTS of Yeast-based Assay for SARS-CoV PLP: Hit Validation. shares compounds with SARS PLpro yeast-1. yeast expressing SARS-CoV PLpro, growth phenotype rescue. calls only. 1,000 compounds, 19% hits; call rule not given here
A number is an active result. Unless noted, the call rests on the fitted dose curve; in most records, active means well fitted curve in the direction sought with a large enough effect; inconclusive means small, poorly fitted or top-dose-only effect, or another doubt; inactive means no such curve, though single readings can be large; an effect the other way counts as inactive or inconclusive.

Screening O=C(Nc1ccc(-c2csc(Nc3ccc(Cl)cc3)n2)cc1)c1cccc(C(F)(F)F)c1 returned AmpC no deterg inconclusive, Giardia FBPA inh inactive, AmpC detergent inactive, SARS PLpro yeast-1 inactive and NS1 inh inactive.
Fc1ccc(-c2nnc(CSc3nnc4ccccn34)o2)cc1 was read as AmpC no deterg inactive, Giardia FBPA inh inactive, AmpC detergent inactive, SARS PLpro yeast-1 inactive and NS1 inh inactive.
COC(=O)c1cc(C(=O)OCC(=O)c2ccc[nH]2)cc([N+](=O)[O-])c1 was read as AmpC no deterg inactive, AmpC detergent inactive and SARS PLpro yeast-1 inactive.
For CCn1cc(CN2CCC(C(=O)Nc3ccc(Oc4ccccc4)nc3)CC2)cn1 the results were AmpC no deterg inactive, AmpC detergent inactive, SARS PLpro yeast-1 inactive and NS1 inh inactive.
`O=C(Cn1cnc2c(nnn2Cc2ccccc2F)c1=O)NCC1CCCO1` (stereo not given) gave AmpC no deterg inactive, Giardia FBPA inh inactive, AmpC detergent inactive, SARS PLpro yeast-1 inconclusive, NS1 inh inconclusive and SARS PLpro yeast-2 inactive.
CCNC(=O)CN(c1ccccc1)S(=O)(=O)c1ccc(Cl)cc1 was read as AmpC no deterg inactive, Giardia FBPA inh inactive, AmpC detergent inactive, SARS PLpro yeast-1 inconclusive, NS1 inh inactive and SARS PLpro yeast-2 inconclusive.
`COC(=O)COc1ccc(NC(=O)C2CCCO2)cc1` (stereo not given) gave AmpC no deterg inactive, Giardia FBPA inh inactive, AmpC detergent inactive, SARS PLpro yeast-1 inactive and NS1 inh inactive.
`CCOc1ncccc1C(=O)OCC(=O)Nc1ccc2c(c1)CCC2` gave AmpC no deterg inactive, SARS PLpro yeast-1 inconclusive and SARS PLpro yeast-2 inactive.
Screening Cc1cc(C)cc(NC(=O)C(=O)NCc2ccccn2)c1 returned AmpC no deterg inactive, Giardia FBPA inh inactive, AmpC detergent inconclusive, SARS PLpro yeast-1 inconclusive, NS1 inh inactive and SARS PLpro yeast-2 inactive.
For Cc1c(C(=O)OCC(C)C)[nH]c2c1C(=O)CC(c1ccco1)C2 (stereo not given) the results were AmpC no deterg inactive, Giardia FBPA inh inactive, AmpC detergent inactive, SARS PLpro yeast-1 inactive and NS1 inh inactive.
FC(F)Sc1ccc(NC(=S)NCc2ccccc2)cc1 was read as AmpC no deterg inactive, Giardia FBPA inh inactive, AmpC detergent inactive, SARS PLpro yeast-1 inactive and NS1 inh inactive.
`O=C(N/N=C/c1cc([N+](=O)[O-])ccc1O)c1cc(-c2ccccc2)nc2ccccc12` gave AmpC no deterg inactive, Giardia FBPA inh inconclusive, AmpC detergent inactive, NS1 inh inactive and SARS PLpro yeast-2 active.
`Cc1ccc(S(=O)(=O)c2nc(NCCN(C)C)sc2Cl)cc1` gave AmpC no deterg inactive, Giardia FBPA inh inactive, AmpC detergent inconclusive, SARS PLpro yeast-1 inconclusive, NS1 inh inactive and SARS PLpro yeast-2 inactive.
Screening Cc1ccc(C)c(C(=O)CCC(=O)N2CCN(c3ncccn3)CC2)c1 returned AmpC no deterg inactive, Giardia FBPA inh inactive, AmpC detergent inactive, SARS PLpro yeast-1 inactive and NS1 inh inactive.
CC1CCCC(NC(=O)COc2ncnc3ccccc23)C1C (stereo not given) was read as AmpC no deterg inactive, SARS PLpro yeast-1 inconclusive and SARS PLpro yeast-2 inactive.
For O=C(C1CCCN(Cc2ccccc2F)C1)N1CCc2ccccc2C1 (stereo not given) the results were AmpC no deterg inactive, Giardia FBPA inh inactive, AmpC detergent inactive, SARS PLpro yeast-1 inactive and NS1 inh inactive.
`COCCNC(=S)N1CCN(S(=O)(=O)c2ccc(Cl)s2)CC1` gave AmpC no deterg inactive, AmpC detergent inactive, NS1 inh inactive and SARS PLpro yeast-2 inactive.
`CC1CCCC(NC(=O)CSc2ncnc3ccccc23)C1C` (stereo not given) gave AmpC no deterg inactive and SARS PLpro yeast-1 inactive.
Screening Cc1ccccc1C(=O)Nc1cccc(C(=O)N/N=C/c2cc(Cl)cc([N+](=O)[O-])c2O)c1 returned AmpC no deterg inconclusive, Giardia FBPA inh inactive, AmpC detergent inactive, SARS PLpro yeast-1 7.94µM and SARS PLpro yeast-2 inconclusive.
`COc1ccc(C(=O)CSc2nnc(NC(=O)C3CC(=O)N(c4ccccc4)C3)s2)cc1` (stereo not given) gave AmpC no deterg inactive, Giardia FBPA inh inactive, AmpC detergent inactive, SARS PLpro yeast-1 inconclusive, NS1 inh inactive and SARS PLpro yeast-2 inconclusive.
